# Assay results taken from PubChem BioAssay (EPA / NIEHS).
# Records with an inconclusive call do not appear. Active and inactive are the calls of the source. Rule for the calls, unless noted: active = hit-call score of the fitted dose curve at least 0.9, where 1 is the maximum; inconclusive = response in the unintended direction; inactive = score below 0.9.
# Legend:
# [1] = target: rat CYP2A2, Cyp2a2 (gene 24895) (UniProt P15149); experiment: NVS_ADME_rCYP2A2: NovaScreen (NVS) CYP450-related Enzyme Activity (ADME) Assay for rat CYP2A2 (AID 2283116)
# Summary of the method: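 Compounds first tested in duplicate at 10 uM, then in singleton concentration series up to 20 uM when over threshold. Activity of the recombinant enzyme read by fluorescence at 0.2 h, normalised to acetonitrile vehicle.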
# rat CYP2B1, gene 24300 = experiment: NVS_ADME_rCYP2B1: NovaScreen (NVS) CYP450-related Enzyme Activity (ADME) Assay for rat CYP2B1 (AID 2283117)
# Summary of the method: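 Cell-free fluorescence enzyme assay, recombinant rat CYP2B1, 0.75 h after dosing. Single-concentration duplicates at 10 uM preceded concentration series (max 20 uM) for actives; acetonitrile as negative-control baseline.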
# [2] = target: human AKT serine/threonine Kinase 1 (AKT1), AKT1 (gene 207) (UniProt P31749); experiment: NVS_ENZ_hAKT1: NovaScreen (NVS) Enzymatic Assay for human AKT serine/threonine Kinase 1 (AKT1) (AID 2283138)
# Summary of the method: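 A biochemical assay with recombinant enzyme and specific substrate, read by fluorescence intensity with mobility-shift separation 1 hour after dosing. Actives from 25 uM duplicate screening were titrated up to 50 uM against DMSO baseline.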
# [3] = target: human Beta-secretase (BACE), BACE1 (gene 23621) (UniProt P56817); experiment: NVS_ENZ_hBACE: NovaScreen (NVS) Enzymatic Assay for human Beta-secretase (BACE) (AID 2283140);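 note: hits are inhibitors that reduce fluorescent substrate signal versus DMSO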
# Summary of the method: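 Enzyme activity of SF9-produced BACE1 is measured cell-free by fluorescence, 1 hour post dosing, normalised to DMSO. Screening used 25 uM in duplicate, with concentration-response follow-up for actives.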
# [4] = target: rat CYP2A1, Cyp2a1 (gene 24894) (UniProt P11711); experiment: NVS_ADME_rCYP2A1: NovaScreen (NVS) CYP450-related Enzyme Activity (ADME) Assay for rat CYP2A1 (AID 2283114; active = hit-call score of the fitted dose curve at least 0.9, where 1 is the maximum; inactive = score below 0.9)
# Summary of the method: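 Cell-free fluorescence enzyme-activity read on recombinant rat CYP2A1, taken 0.75 h post-dosing. Compounds were screened in duplicate at 10 uM, then hits tested in concentration series (max 20 uM); inhibition scored relative to acetonitrile baseline.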
# [5] = target: rat CYP2C11, Cyp2c11 (gene 29277) (UniProt P08683); experiment: NVS_ADME_rCYP2C11: NovaScreen (NVS) CYP450-related Enzyme Activity (ADME) Assay for rat CYP2C11 (AID 2283118)
# Summary of the method: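 Screened first at 10 uM in duplicate, hits followed by concentration-response. Recombinant rat enzyme activity monitored by fluorescence 0.33 h post-dosing, normalised to acetonitrile negative control.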
# [6] = target: rat CYP2C12, Cyp2c12 (gene 25011) (UniProt P11510); experiment: NVS_ADME_rCYP2C12: NovaScreen (NVS) CYP450-related Enzyme Activity (ADME) Assay for rat CYP2C12 (AID 2283119)
# Summary of the method: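 Fluorescent-substrate turnover by recombinant rat CYP2C12, measured at 0.5 h, normalized to acetonitrile vehicle. Chemicals screened first at a single 10 uM concentration in duplicate, with concentration series for actives.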
# rat CYP2C6, gene 293989 = experiment: NVS_ADME_rCYP2C6: NovaScreen (NVS) CYP450-related Enzyme Activity (ADME) Assay for rat CYP2C6 (AID 2283120)
# Summary of the method: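 Compounds first tested in duplicate at 10 uM, hits (e.g. 30% inhibition) re-run in singleton dose series to a 20 uM top concentration. Enzyme activity of recombinant rat CYP2C6 measured via fluorescent substrate turnover after 1 h; acetonitrile baseline.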
# [7] = target: rat CYP2D1, Cyp2d1 (gene 266684) (UniProt P10633); experiment: NVS_ADME_rCYP2D1: NovaScreen (NVS) CYP450-related Enzyme Activity (ADME) Assay for rat CYP2D1 (AID 2283122)
# Summary of the method: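 Rat CYP2D1 enzyme activity measured by fluorescence intensity in a cell-free format, 0.75 h post-dosing, acetonitrile as negative control. Screening at 10 uM in duplicate, with actives followed in concentration series up to 20 uM.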
# [8] = target: rat CYP2D2, Cyp2d26 (gene 25053) (UniProt P10634); experiment: NVS_ADME_rCYP2D2: NovaScreen (NVS) CYP450-related Enzyme Activity (ADME) Assay for rat CYP2D2 (AID 2283124)
# Summary of the method: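 Single-concentration duplicate testing at 10 uM, followed by concentration-response (top 20 uM) for chemicals passing threshold. Enzyme activity of the recombinant rat isoform measured by fluorescence after 0.75 h, acetonitrile as baseline.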
# rat CYP3A1, gene 25642 = experiment: NVS_ADME_rCYP3A1: NovaScreen (NVS) CYP450-related Enzyme Activity (ADME) Assay for rat CYP3A1 (AID 2283126)
# Summary of the method: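 Compounds went first at 10 uM duplicate, then to series with 20 uM maximum. Fluorescence from substrate turnover by the recombinant enzyme was measured 0.5 h post-dosing, inhibition scored against acetonitrile vehicle.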
# [9] = target: rat CYP1A2, Cyp1a2 (gene 24297) (UniProt P04799); experiment: NVS_ADME_rCYP1A2: NovaScreen (NVS) CYP450-related Enzyme Activity (ADME) Assay for rat CYP1A2 (AID 2283115)
# Summary of the method: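 Primary testing ran in duplicate at 10 uM, with actives re-tested across concentration series. Fluorescence intensity from substrate turnover by recombinant protein, measured 1 hour post-dosing, with signal loss scored against acetonitrile vehicle.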
# [10] = target: human Caspase 10 (CASP10), CASP10 (gene 843) (UniProt Q92851); experiment: NVS_ENZ_hCASP10: NovaScreen (NVS) Enzymatic Assay for human Caspase 10 (CASP10) (AID 2283133)
# Summary of the method: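 Fluorescence-intensity enzyme read-out of E. coli-expressed CASP10 activity, 1 h after compound. Single-point duplicates at 25 uM preceded concentration-response testing (top 50 uM) of hits; inhibition expressed as signal loss versus DMSO.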
# Sequence of rat CYP2D2, Cyp2d26 (gene 25053) (P10634 whole entry, looked up, canonical isoform): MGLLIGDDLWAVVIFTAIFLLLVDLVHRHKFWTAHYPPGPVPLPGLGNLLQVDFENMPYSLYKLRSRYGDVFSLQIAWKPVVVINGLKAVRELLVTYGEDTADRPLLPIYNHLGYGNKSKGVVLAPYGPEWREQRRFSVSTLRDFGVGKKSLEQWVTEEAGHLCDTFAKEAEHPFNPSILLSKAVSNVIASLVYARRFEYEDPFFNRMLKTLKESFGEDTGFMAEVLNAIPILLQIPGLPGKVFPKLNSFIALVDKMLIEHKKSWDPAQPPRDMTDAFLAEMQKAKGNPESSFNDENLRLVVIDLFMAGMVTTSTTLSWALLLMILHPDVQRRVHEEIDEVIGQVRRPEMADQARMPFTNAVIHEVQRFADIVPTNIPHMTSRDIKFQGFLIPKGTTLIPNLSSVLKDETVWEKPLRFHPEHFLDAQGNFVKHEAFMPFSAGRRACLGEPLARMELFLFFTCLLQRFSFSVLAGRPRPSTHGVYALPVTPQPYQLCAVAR
# Sequence of rat CYP2A2, Cyp2a2 (gene 24895) (P15149 whole entry, looked up): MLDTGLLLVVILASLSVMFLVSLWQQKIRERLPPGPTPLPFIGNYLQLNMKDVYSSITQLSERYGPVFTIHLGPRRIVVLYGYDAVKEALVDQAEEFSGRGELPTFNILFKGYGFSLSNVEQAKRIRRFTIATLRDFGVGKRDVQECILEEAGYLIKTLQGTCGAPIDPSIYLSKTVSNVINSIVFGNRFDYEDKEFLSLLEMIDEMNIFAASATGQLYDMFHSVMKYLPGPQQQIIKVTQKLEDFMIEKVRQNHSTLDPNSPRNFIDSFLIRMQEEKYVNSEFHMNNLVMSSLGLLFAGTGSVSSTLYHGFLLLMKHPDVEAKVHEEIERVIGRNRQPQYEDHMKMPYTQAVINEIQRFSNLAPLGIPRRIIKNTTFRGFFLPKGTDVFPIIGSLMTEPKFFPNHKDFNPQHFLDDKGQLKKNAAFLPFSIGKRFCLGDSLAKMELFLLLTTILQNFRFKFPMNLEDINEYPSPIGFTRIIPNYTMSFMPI
# Sequence of rat CYP2A1, Cyp2a1 (gene 24894) (P11711 whole entry, looked up): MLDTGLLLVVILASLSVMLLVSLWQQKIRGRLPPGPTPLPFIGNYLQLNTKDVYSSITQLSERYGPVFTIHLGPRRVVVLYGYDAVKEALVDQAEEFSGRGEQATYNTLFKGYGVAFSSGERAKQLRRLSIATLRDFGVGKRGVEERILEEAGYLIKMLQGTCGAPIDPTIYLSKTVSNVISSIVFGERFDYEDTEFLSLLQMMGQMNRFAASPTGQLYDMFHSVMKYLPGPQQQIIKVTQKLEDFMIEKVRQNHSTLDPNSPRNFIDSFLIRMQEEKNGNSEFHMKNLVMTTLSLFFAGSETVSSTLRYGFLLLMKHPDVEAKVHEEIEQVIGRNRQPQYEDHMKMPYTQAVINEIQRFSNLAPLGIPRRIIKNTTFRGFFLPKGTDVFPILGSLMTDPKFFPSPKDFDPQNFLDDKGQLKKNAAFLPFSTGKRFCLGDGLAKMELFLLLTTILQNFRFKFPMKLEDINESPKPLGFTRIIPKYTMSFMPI
# Sequence of rat CYP2C11, Cyp2c11 (gene 29277) (P08683 whole entry, looked up): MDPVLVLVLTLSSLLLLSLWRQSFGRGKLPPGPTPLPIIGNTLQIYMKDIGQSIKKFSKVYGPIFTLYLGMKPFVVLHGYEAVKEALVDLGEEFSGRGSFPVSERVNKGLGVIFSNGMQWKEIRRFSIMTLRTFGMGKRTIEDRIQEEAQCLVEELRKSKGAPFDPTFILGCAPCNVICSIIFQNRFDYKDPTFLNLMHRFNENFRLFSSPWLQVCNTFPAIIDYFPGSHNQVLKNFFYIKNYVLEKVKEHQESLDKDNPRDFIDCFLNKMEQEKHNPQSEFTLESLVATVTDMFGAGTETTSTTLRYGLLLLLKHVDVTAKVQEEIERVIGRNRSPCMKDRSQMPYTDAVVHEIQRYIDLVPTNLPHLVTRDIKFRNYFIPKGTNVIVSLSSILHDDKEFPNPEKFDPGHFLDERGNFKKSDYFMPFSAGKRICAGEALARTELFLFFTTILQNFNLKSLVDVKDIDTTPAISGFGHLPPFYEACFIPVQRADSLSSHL
# Sequence of rat CYP2D1, Cyp2d1 (gene 266684) (P10633 whole entry, looked up): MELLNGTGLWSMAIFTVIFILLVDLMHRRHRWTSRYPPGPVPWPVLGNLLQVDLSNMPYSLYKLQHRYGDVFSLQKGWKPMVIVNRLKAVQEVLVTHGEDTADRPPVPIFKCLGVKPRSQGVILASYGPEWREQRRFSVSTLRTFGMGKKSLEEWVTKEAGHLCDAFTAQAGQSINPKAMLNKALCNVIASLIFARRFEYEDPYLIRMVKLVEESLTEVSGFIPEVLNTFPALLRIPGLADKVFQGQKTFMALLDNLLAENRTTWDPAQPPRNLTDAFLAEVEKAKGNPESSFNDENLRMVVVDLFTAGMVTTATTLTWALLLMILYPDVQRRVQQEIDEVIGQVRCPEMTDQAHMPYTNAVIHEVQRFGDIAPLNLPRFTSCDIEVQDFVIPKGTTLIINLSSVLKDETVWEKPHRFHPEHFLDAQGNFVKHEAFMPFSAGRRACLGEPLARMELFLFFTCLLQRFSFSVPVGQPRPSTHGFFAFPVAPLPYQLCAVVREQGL
# Sequence of rat CYP2C12, Cyp2c12 (gene 25011) (P11510 whole entry, looked up): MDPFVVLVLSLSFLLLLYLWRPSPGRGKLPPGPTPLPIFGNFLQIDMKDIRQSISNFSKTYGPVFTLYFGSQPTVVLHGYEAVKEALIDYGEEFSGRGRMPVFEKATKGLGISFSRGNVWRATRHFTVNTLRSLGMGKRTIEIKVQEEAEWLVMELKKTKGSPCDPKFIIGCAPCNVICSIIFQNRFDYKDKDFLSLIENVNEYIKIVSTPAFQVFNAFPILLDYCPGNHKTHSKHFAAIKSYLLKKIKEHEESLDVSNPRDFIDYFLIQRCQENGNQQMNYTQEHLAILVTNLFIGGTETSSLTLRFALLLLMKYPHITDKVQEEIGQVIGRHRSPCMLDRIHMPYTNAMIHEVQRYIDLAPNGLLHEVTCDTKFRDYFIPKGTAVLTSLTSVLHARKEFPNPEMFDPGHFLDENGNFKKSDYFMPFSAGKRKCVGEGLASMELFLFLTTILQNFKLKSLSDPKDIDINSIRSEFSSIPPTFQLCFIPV
# Sequence of human AKT serine/threonine Kinase 1 (AKT1), AKT1 (gene 207) (P31749 whole entry, looked up): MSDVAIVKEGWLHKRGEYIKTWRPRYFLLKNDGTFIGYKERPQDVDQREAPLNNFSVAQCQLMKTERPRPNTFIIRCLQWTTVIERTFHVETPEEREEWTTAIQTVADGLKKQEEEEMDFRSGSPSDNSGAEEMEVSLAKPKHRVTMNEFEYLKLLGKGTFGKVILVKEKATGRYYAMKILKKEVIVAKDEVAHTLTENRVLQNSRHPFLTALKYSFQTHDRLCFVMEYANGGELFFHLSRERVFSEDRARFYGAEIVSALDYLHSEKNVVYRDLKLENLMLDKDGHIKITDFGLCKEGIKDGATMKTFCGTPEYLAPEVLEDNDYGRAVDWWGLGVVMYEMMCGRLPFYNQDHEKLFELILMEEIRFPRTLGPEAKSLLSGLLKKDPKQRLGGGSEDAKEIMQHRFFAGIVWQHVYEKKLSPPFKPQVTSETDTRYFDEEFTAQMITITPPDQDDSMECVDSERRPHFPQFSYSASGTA
# Sequence of rat CYP1A2, Cyp1a2 (gene 24297) (P04799 whole entry, looked up): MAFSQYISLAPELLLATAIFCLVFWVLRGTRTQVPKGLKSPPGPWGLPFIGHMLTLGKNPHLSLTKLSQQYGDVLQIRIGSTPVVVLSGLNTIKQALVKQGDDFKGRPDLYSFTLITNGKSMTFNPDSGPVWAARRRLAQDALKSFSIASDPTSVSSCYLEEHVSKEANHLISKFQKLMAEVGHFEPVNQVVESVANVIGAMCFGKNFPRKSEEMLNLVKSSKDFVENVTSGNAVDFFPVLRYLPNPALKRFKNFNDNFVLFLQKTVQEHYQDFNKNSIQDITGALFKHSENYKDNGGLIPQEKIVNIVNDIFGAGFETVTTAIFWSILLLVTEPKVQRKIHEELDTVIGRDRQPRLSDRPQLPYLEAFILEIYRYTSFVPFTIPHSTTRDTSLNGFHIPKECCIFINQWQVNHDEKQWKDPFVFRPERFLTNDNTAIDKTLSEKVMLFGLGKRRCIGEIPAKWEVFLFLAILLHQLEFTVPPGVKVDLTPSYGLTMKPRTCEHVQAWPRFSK
# Sequence of human Beta-secretase (BACE), BACE1 (gene 23621) (P56817 whole entry, looked up): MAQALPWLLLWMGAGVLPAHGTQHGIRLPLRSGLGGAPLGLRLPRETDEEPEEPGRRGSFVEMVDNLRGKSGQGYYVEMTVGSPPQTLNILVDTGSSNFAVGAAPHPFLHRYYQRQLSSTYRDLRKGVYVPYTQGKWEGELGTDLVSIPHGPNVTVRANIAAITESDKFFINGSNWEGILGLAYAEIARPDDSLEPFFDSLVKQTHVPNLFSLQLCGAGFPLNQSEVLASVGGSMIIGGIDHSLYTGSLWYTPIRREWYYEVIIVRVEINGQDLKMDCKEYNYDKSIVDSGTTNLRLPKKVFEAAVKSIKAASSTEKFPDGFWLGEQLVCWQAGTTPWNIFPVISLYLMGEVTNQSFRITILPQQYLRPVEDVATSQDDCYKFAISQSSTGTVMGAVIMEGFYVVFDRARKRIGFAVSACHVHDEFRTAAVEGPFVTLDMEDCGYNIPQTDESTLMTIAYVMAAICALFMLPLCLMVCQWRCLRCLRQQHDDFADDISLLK
# Sequence of human Caspase 10 (CASP10), CASP10 (gene 843) (Q92851 whole entry, looked up): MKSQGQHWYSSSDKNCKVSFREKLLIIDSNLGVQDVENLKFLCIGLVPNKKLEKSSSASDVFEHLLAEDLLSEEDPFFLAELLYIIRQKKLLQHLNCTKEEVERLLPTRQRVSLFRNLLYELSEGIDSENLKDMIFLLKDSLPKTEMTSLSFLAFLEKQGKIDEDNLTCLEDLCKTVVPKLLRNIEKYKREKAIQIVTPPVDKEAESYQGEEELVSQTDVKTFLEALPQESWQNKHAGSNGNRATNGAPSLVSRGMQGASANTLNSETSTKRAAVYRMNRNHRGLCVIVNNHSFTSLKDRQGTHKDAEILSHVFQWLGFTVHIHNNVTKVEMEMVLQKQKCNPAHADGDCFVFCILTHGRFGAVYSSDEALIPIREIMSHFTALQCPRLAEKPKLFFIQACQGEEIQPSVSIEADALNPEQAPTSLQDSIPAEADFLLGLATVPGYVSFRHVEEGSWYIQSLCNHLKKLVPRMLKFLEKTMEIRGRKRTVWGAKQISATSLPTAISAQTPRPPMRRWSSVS
smiles,measurement,setting,value
Nc1c(Cl)cc([N+](=O)[O-])cc1Cl,AC50,[1],0.113 µM (active)
same,outcome,"rat CYP2B1, gene 24300",inactive
same,outcome,[2],inactive
CCCCOC(=O)c1ccccc1C(=O)O,AC50,[1],2.6 µM (active)
same,outcome,"rat CYP2B1, gene 24300",inactive
same,outcome,[2],inactive
same,outcome,[3],inactive
FC(F)C(F)(F)OCC(Cn1cncn1)c1ccc(Cl)cc1Cl (centres undefined),AC50,[4],1.85 µM (active)
same,AC50,[1],0.074 µM (active)
same,AC50,"rat CYP2B1, gene 24300",0.452 µM (active)
same,AC50,[5],0.732 µM (active)
same,AC50,[6],3.95 µM (active)
same,AC50,"rat CYP2C6, gene 293989",1.68 µM (active)
same,AC50,[7],7.86 µM (active)
same,AC50,[8],5.52 µM (active)
same,AC50,"rat CYP3A1, gene 25642",3.65 µM (active)
C=C(C)[C@H]1Cc2c(ccc3c2O[C@@H]2COc4cc(OC)c(OC)cc4[C@@H]2C3=O)O1,outcome,[4],inactive
same,outcome,[1],inactive
same,outcome,"rat CYP2B1, gene 24300",inactive
same,AC50,[5],5.05 µM (active)
CNc1cnn(-c2cccc(C(F)(F)F)c2)c(=O)c1Cl,outcome,[9],inactive
same,outcome,[8],inactive
same,AC50,"rat CYP3A1, gene 25642",2.91 µM (active)
CCc1cccc(CC)c1N(COC)C(=O)CCl,AC50,"rat CYP2B1, gene 24300",3.44 µM (active)
same,outcome,[10],inactive
CCOP(=S)(OCC)Oc1ccc2c(C)c(Cl)c(=O)oc2c1,outcome,[4],inactive
same,outcome,[1],inactive
same,AC50,"rat CYP2B1, gene 24300",0.914 µM (active)
same,AC50,[5],1.2 µM (active)
same,AC50,[6],0.799 µM (active)
same,AC50,"rat CYP2C6, gene 293989",0.452 µM (active)
same,AC50,[7],0.854 µM (active)
same,outcome,[8],inactive
same,AC50,"rat CYP3A1, gene 25642",1.22 µM (active)
